This is part of a sample that, as a whole, favours compounds with a hit. Of some 83,000 tested, about 20% had one in any assay.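 Method: cells in 96-well plates; compound added at one concentration; 48 h incubation; percent growth measured; values under 10 scored active.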 Values without a mark were called inactive. Active and inactive are the calls of the source.
Experiments:
Test in all cases: NCI-60 one-dose screen, 48 h (100 = growth as untreated, 0 = no growth, -100 = all killed)
Conditions in all cases: 10 µM unless noted
T-47D breast = system: T-47D breast
BT-549 breast = system: BT-549 breast
MDA-MB-435 melanoma = system: MDA-MB-435 melanoma
SW-620 colon = system: SW-620 colon
MCF7 breast = system: MCF7 breast
HCT-116 colon = system: HCT-116 colon
HCC-2998 colon = system: HCC-2998 colon
KM12 colon = system: KM12 colon
MDA-MB-468 breast = system: MDA-MB-468 breast

| Structure (SMILES) | growth (T-47D breast) | growth (BT-549 breast) | growth (MDA-MB-435 melanoma) | growth (SW-620 colon) | growth (MCF7 breast) | growth (HCT-116 colon) | growth (HCC-2998 colon) | growth (KM12 colon) | growth (MDA-MB-468 breast) |
| --- | --- | --- | --- | --- | --- | --- | --- | --- | --- |
| COc1cc2nc(SCc3ccccc3)n(-c3ccc(Cl)cc3)c(=O)c2cc1OC | 45% | 0.336% (active) | 30.3% | 9.44% (active) | 14.7% | -41% (active) | 20.3% | 40.5% | -10.9% (active) |
| Cc1ccccc1[C@H]1C(C(=O)c2ccc(Cl)cc2)C2(N[C@@H]1c1ccccc1)C(=O)Nc1ccc(Br)cc12 (some centres not stated) | 22.6% | 13.1% | 3.21% (active) | 13.3% | -6.57% (active) | -71.6% (active) | -22.1% (active) | 3.4% (active) | -26.1% (active) |
| Cn1cc(-c2nnc(N)nc2-c2c[nH]c3ccc(Br)cc23)c2cc(Br)cnc21 | 47.7% | 50.2% | 33.6% | 75.1% | 29.8% | 44.8% | 72.7% | 49.3% | 25% |
| COc1cc2c3c(n(CCCN4CCC[C@@H]4CO)c(=O)c2cc1OC)-c1cc2c(cc1C3=O)OCO2 | 49.3% | 34.9% | -86.8% (active) | -77.8% (active) | -84.9% (active) | -59.1% (active) | -99.4% (active) | -98.2% (active) | -92.4% (active) |
| Cc1ccc(S(=O)(=O)c2nc(S(=O)(=O)c3ccc(C)cc3)c(N3CCN(C)CC3)s2)cc1 | 38% | 43.4% | 8.29% (active) | 36.1% | 43.1% | 46.9% | 107% | 76.4% | -15% (active) |
| CCCCNC(=S)Nc1ccc(OCc2nc3ccccc3[nH]2)cc1 | 45.3% | 65.9% | 49.6% | 91.5% | 46.5% | 63.7% | 59.6% | 1.01% (active) | 69.6% |
| CN(C)c1nc(NCCNS(=O)(=O)c2ccc(C3=Nc4c(N)nc(N)nc4NC(c4ccc(Cl)cc4)C3)cc2)nc(Nc2ccc(F)cc2)n1 (configuration not stated) | 33.8% | 15.4% | 32.3% | 33.4% | 2.35% (active) | 15.3% | -0.0718% (active) | 19.4% | -35.5% (active) |
| CNS(=O)(=O)c1ccc(Nc2ccc(C(F)(F)F)cc2)c(-c2cn(C)cn2)c1 | 47.7% | 58.7% | 55.5% | 70.9% | 42.3% | 49.4% | 43.6% | 35.9% | -1.31% (active) |

Reference: PubChem BioAssay (NCI)
